{"source": "PubChem BioAssay AID602393", "about": "(Broad Institute, 2012)", "note": "The campaign covered roughly 350,000 compounds. About 7,000 (2%) were called active. This is one part of a sample in which actives are shown more often than they occur. A number with no mark means an inactive call. Cut-off read from the data, not from the text of the source: active = activation above about 40%; inconclusive = no clear call, values can overlap the other calls; inactive = below that.", "data": [{"assay": "Bmi1 luciferase reporter increase in mESCs, primary screen, esBAF inhibitor project, mouse ES cells, Bmi1 luciferase knock-in, single point (AID 602393);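 note: 0% = median of the plate's neutral control wells and 100% = double that signal; a rise in the Bmi1 reporter signal indicates esBAF inhibition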", "settings": "24 h, at 12.5 µM, hits give high values, 100% = twice the neutral-well signal", "values": [{"molecule": "CN(c1cccc(NC(=O)c2ccc(CN3CCc4ccccc4C3)cc2)c1)S(C)(=O)=O", "reporter increase": "-0.323%"}, {"molecule": "CCOc1ccccc1/C=N/Nc1nc2ccccc2o1", "reporter increase": "25.5%"}, {"molecule": "O=C(Nc1ccc(C(=O)NCc2ccccc2Cl)cc1)C1=CSCCO1", "reporter increase": "44% (active)"}, {"molecule": "COc1ccc(NC(=O)N2C[C@H](O)COC[C@@H]3O[C@@H](CC(=O)NCc4ccccc4OC)CC[C@H]32)cc1", "reporter increase": "2.12%"}, {"molecule": "CCc1ccc(NC(=O)C(=O)NNC(=O)c2cccs2)cc1", "reporter increase": "12.8%"}, {"molecule": "COc1cccc(C(=O)OCC(=O)c2[nH]c(C)c(C(C)=O)c2C)c1", "reporter increase": "8.69%"}, {"molecule": "COc1ccc(S(=O)(=O)Nc2ccc3c(c2)C(=O)N([C@@H](C)CO)C[C@@H](C)[C@H](CN(C)C(=O)Nc2ccc(C(F)(F)F)cc2)OCCCC[C@@H](C)O3)cc1", "reporter increase": "7.49%"}, {"molecule": "O=C(NC1CCCCC1)c1cc(C2CC2)on1", "reporter increase": "-10.1%"}, {"molecule": "CN1C(=O)c2cc(NC(=O)c3ccccc3)ccc2OC[C@@H]2O[C@@H](CC(=O)NC3CCCC3)CC[C@H]21", "reporter increase": "-4.47%"}, {"molecule": "COCC#Cc1cnc2c(c1)C(=O)N([C@H](C)CO)C[C@H](C)[C@@H](CN(C)C(=O)Nc1cc(F)ccc1F)O2", "reporter increase": "6.3%"}, {"molecule": "O=C(c1nnc(-c2ccc(Cl)cc2)o1)C1CCCC1", "reporter increase": "19.6%"}, {"molecule": "CCc1ccccc1OCC(=O)Nc1nnc(C2CC2)s1", "reporter increase": "1.33%"}, {"molecule": "C/C=C/c1ccc([C@H]2[C@@H](C#N)N(C(=O)CN3CCOCC3)[C@@H]2CO)cc1", "reporter increase": "-3.67%"}, {"molecule": "COc1cc(NC(=O)c2ccc(-c3csc(C)n3)cc2)c(OC)cc1Cl", "reporter increase": "23.9%"}, {"molecule": "COc1ccccc1-c1ccc2c(c1)[C@H]1[C@H](CCN1S(=O)(=O)c1ccccc1)[C@@H](CO)N2", "reporter increase": "-9.94%"}, {"molecule": "C[C@@H](NC(=O)[C@H]1[C@H](CO)[C@H]2Cn3c(cccc3=O)[C@H]2N1C(=O)C1CC1)c1ccccc1", "reporter increase": "2.89%"}, {"molecule": "O=C(C[C@H]1C[C@@H]2c3cc(NC(=O)C4CCC4)ccc3O[C@@H]2[C@@H](CO)O1)NCCN1CCCCC1", "reporter increase": "-1.5%"}, {"molecule": "O=C(O)CSc1nnc(-c2ccc3c(c2)OCO3)n1-c1ccccc1", "reporter increase": "19.1%"}, {"molecule": "O=C(OCc1ccc(-c2ccccc2)cc1)c1cccc(O)c1", "reporter increase": "56.3% (active)"}, {"molecule": "COc1ccc(NC(=O)Nc2ccc3c(c2)[C@H]2C[C@H](CC(=O)NC4CCCC4)O[C@H](CO)[C@H]2O3)cc1", "reporter increase": "2.4%"}, {"molecule": "C[C@H](NC(=O)C[C@@H]1C=C[C@H](NC(=O)CN2CCOCC2)[C@H](CO)O1)c1ccccc1", "reporter increase": "-6.32%"}, {"molecule": "Cc1ccc(S(=O)(=O)Nc2ccc3c(c2)C(=O)N([C@H](C)CO)C[C@@H](C)[C@H](CN(C)S(=O)(=O)c2cccs2)OCCCC[C@@H](C)O3)cc1", "reporter increase": "5.34%"}, {"molecule": "COc1cccc(CNC(=O)[C@@H]2[C@@H](CO)[C@@H]3Cn4c(ccc(-c5ccncc5)c4=O)[C@H]2N3C(C)=O)c1", "reporter increase": "5.45%"}, {"molecule": "C[C@@H]1CN([C@@H](C)CO)C(=O)Cc2cc(NS(=O)(=O)c3ccc(F)cc3)ccc2O[C@@H]1CN(C)S(=O)(=O)c1cccs1", "reporter increase": "4.77%"}, {"molecule": "C(=N/N1CCN(c2ccccc2)CC1)/c1cccs1", "reporter increase": "45.3% (active)"}, {"molecule": "C[C@@H]1CCCCO[C@@H](CN(C)C(=O)C2CCCCC2)[C@H](C)CN([C@H](C)CO)C(=O)c2cc(NC(=O)CCC(F)(F)F)ccc2O1", "reporter increase": "15.7%"}, {"molecule": "Cn1c(=NC(=O)C2CC2)sc2cc(F)cc(F)c21", "reporter increase": "62% (active)"}, {"molecule": "COc1ccccc1N1CCN(C(=O)Cn2nnc(-c3cccs3)n2)CC1", "reporter increase": "3.41%"}, {"molecule": "COc1ccc2c(CC(=O)Nc3nnc(C4CC4)s3)coc2c1", "reporter increase": "4.79%"}, {"molecule": "CCOC(OCC)c1ccc(/C=C\\c2nccc(N)n2)cc1", "reporter increase": "46.6% (active)"}, {"molecule": "CO[C@H]1CN(C)C(=O)c2cc(NC(=O)c3cc(C)on3)ccc2OC[C@@H](C)N(C(C)=O)C[C@H]1C", "reporter increase": "-1.52%"}, {"molecule": "COC(=O)c1ccc(CSc2nc3cc(Cl)ccc3o2)cc1", "reporter increase": "-4.19%"}, {"molecule": "C[C@@H]1CN([C@H](C)CO)C(=O)c2cc(NS(=O)(=O)c3ccc(Cl)cc3)ccc2O[C@@H]1CN(C)CC1CCCCC1", "reporter increase": "5.96%"}, {"molecule": "CO[C@@H]1CN(C)C(=O)c2ccc(NS(C)(=O)=O)cc2OC[C@@H](C)N(CC2CC2)C[C@@H]1C", "reporter increase": "1.93%"}, {"molecule": "Cn1c(SCC(=O)c2ccc(F)cc2)nnc1-c1ccccn1", "reporter increase": "39.1%"}, {"molecule": "Cc1noc(C)c1NC(=O)Nc1ccc2c(c1)C(=O)N([C@@H](C)CO)C[C@@H](C)[C@H](CN(C)C(=O)Nc1ccc(C(F)(F)F)cc1)OCCCC[C@@H](C)O2", "reporter increase": "11%"}, {"molecule": "COc1ccc(-c2cnc3c(c2)C(=O)N([C@@H](C)CO)C[C@@H](C)[C@H](CN(C)C(=O)C2CCCCC2)O3)cc1", "reporter increase": "2.07%"}, {"molecule": "N/C(=N\\OC(=O)/C=C/c1ccccc1)c1ccc(Br)cc1", "reporter increase": "23.9% (active)"}, {"molecule": "CNC[C@H]1Oc2ccc(NC(=O)Nc3ccc4c(c3)OCO4)cc2CC(=O)N([C@H](C)CO)C[C@H]1C", "reporter increase": "0.772%"}, {"molecule": "Cc1ccc(-c2nc(COC(=O)c3c(C)noc3C)cs2)cc1", "reporter increase": "76.6% (active)"}, {"molecule": "COCCCNC(=O)c1ccc(-c2c(C)noc2C)c2ccoc12", "reporter increase": "78.5% (active)"}, {"molecule": "COc1ccccc1Cc1nc(-c2ccc(C)cc2)no1", "reporter increase": "46.3% (active)"}, {"molecule": "O=C(CN1CCOCC1)N[C@@H]1CC[C@@H](CCn2cc(C3CCCCC3)nn2)O[C@@H]1CO", "reporter increase": "-5.48%"}, {"molecule": "COc1ccc2nc(NC(=O)c3ccc(Br)s3)sc2c1", "reporter increase": "71.6% (active)"}, {"molecule": "Cn1cnc(CCNC(=O)C[C@@H]2CC[C@@H]3[C@H](COC[C@@H](O)CN3C(=O)Nc3ccccc3)O2)c1", "reporter increase": "-3.44%"}, {"molecule": "COc1cccc(C#Cc2cnc3c(c2)C(=O)N([C@@H](C)CO)C[C@H](C)[C@H](CN(C)CC2CC2)O3)c1", "reporter increase": "-5.64%"}, {"molecule": "CN(C)CC(=O)Nc1ccc2c(c1)[C@H]1C[C@@H](CC(=O)NCc3ccc(-c4ccccc4)cc3)O[C@H](CO)[C@H]1O2", "reporter increase": "4.03%"}, {"molecule": "O=C(c1ccco1)N1CCN(C(=O)c2ccc(COc3ccc(F)cc3)o2)CC1", "reporter increase": "-8.59%"}, {"molecule": "C[C@H]1CN([C@@H](C)CO)S(=O)(=O)c2ccc(-c3ccccc3)cc2O[C@H]1CN(C)C(=O)CC1CC1", "reporter increase": "-0.183%"}, {"molecule": "Cc1ccccc1OCC(=O)Nc1nnc(S(=O)(=O)N2CCCC2)s1", "reporter increase": "1.57%"}, {"molecule": "COc1ccc(-c2nnc(SC(=O)N3c4ccccc4Sc4ccccc43)o2)cc1", "reporter increase": "2.78%"}, {"molecule": "CCCn1nnnc1NC(=O)COc1ccc(Cl)cc1C", "reporter increase": "-3.97%"}, {"molecule": "CCCNC(=O)N[C@H]1C=C[C@@H](CC(=O)NC2CCCCC2)O[C@H]1CO", "reporter increase": "0.216%"}, {"molecule": "Cc1ccccc1Nc1nc(-c2cccnc2)cs1", "reporter increase": "71.3% (active)"}, {"molecule": "C[C@@H]1CN([C@@H](C)CO)C(=O)Cc2cc(NC(=O)CCN3CCOCC3)ccc2O[C@@H]1CN(C)C(=O)Nc1cccc2ccccc12", "reporter increase": "-0.153%"}, {"molecule": "CCC(=O)N1C[C@@H](C)[C@@H](OC)CN(C)C(=O)c2ccc(NC(=O)Nc3ccccc3)cc2OC[C@H]1C", "reporter increase": "0.261%"}, {"molecule": "C[C@@H]1CN([C@H](C)CO)C(=O)c2cc(-c3ccc(F)cc3)cnc2O[C@@H]1CN(C)C(=O)C1CCC1", "reporter increase": "-5.57%"}, {"molecule": "CNC[C@H]1Oc2ccc(NS(=O)(=O)c3ccccc3)cc2CC(=O)N([C@H](C)CO)C[C@@H]1C", "reporter increase": "-1.73%"}, {"molecule": "CC=Cc1ccc2n(c1=O)C[C@@H]1[C@@H](CO)[C@H](C(=O)NCc3cccc(OC)c3)N[C@H]21", "note": "(mixture of isomers)", "reporter increase": "0.983%"}, {"molecule": "CCc1c(C)c2ccc(OC3CCCCC3=O)cc2oc1=O", "note": "(configuration not stated)", "reporter increase": "65.6% (active)"}, {"molecule": "CCC(=O)Nc1ccc2c(c1)C(=O)N(C)C[C@@H](OC)[C@@H](C)CN(Cc1ccccc1OC)[C@H](C)CO2", "reporter increase": "-3.34%"}, {"molecule": "COC(=O)c1sccc1N/N=C(\\C)c1ccc(F)c(Cl)c1", "reporter increase": "11.8%"}, {"molecule": "O=C(C[C@@H]1CC[C@@H](NC(=O)c2cccnc2)[C@H](CO)O1)NCCN1CCCCC1", "reporter increase": "-6.27%"}, {"molecule": "CCC(=O)Nc1ccc2c(c1)OC[C@@H](C)N(Cc1ccccc1OC)C[C@H](C)[C@H](OC)CN(C)C2=O", "reporter increase": "-1.32%"}, {"molecule": "Clc1ccc(-c2csc(-c3ccncc3)n2)cc1", "reporter increase": "51.5% (active)"}, {"molecule": "Cc1ccc(SCC(=O)NC(=O)NCc2ccco2)c(C)c1", "reporter increase": "-6.07%"}, {"molecule": "COc1ccc(NC(=O)N(C)C[C@@H]2Oc3ccc(NC(=O)Cn4cnnn4)cc3C(=O)N([C@H](C)CO)C[C@@H]2C)cc1", "reporter increase": "1.18%"}, {"molecule": "COc1ccc(N=Cc2c(O)[nH]c3ccccc23)cc1OC", "reporter increase": "73.5% (active)"}, {"molecule": "COCC(=O)N1C[C@H](C)[C@@H](OC)CN(C)C(=O)c2cc(NC(=O)c3ccc(OC)cc3)ccc2OC[C@H]1C", "reporter increase": "-1.57%"}, {"molecule": "O=C(N/N=C/c1cccc(Br)c1)c1ccc(N2CCCC2=O)cc1", "reporter increase": "7.79%"}, {"molecule": "COc1ccccc1N1CCN(C(=O)CSc2nnc(-c3ccoc3C)o2)CC1", "reporter increase": "-3.09%"}, {"molecule": "COCC#Cc1cnc2c(c1)C(=O)N([C@@H](C)CO)C[C@@H](C)[C@@H](CN(C)C(=O)c1cccnc1)O2", "reporter increase": "3.33%"}, {"molecule": "C[n+]1cc(-c2ccccc2)oc1-c1ccccc1", "reporter increase": "51.8% (active)"}, {"molecule": "CC(C)(C)c1ccc(C(=O)NNC(=O)Cc2ccccc2)cc1", "reporter increase": "49% (active)"}, {"molecule": "C[C@@H]1CCCCO[C@@H](CN(C)S(=O)(=O)c2ccc(F)cc2)[C@@H](C)CN([C@@H](C)CO)C(=O)c2cc(NC(=O)Nc3ccc(F)cc3)ccc2O1", "reporter increase": "3.89%"}, {"molecule": "COc1cccc(C(=O)Nc2nnc(S(=O)(=O)N(C)c3ccccc3)s2)c1", "reporter increase": "3.61%"}, {"molecule": "C[C@@H](O)C#Cc1cnc2c(c1)C(=O)N([C@@H](C)CO)C[C@H](C)[C@H](CN(C)C(=O)c1ccccc1F)O2", "reporter increase": "-1.43%"}, {"molecule": "CO[C@@H]1CN(C)C(=O)c2cc(NC(=O)C3CCC3)ccc2OC[C@H](C)N(C(=O)CN(C)C)C[C@@H]1C", "reporter increase": "-3.99%"}, {"molecule": "CC(=O)Nc1cccc(-c2csc(Nc3cccc(C)n3)n2)c1", "reporter increase": "51.5% (active)"}, {"molecule": "C[C@H]1CCCCO[C@@H](CN(C)Cc2ccncc2)[C@@H](C)CN([C@@H](C)CO)C(=O)c2cc(NC(=O)Nc3ccc(F)cc3)ccc2O1", "reporter increase": "-1.97%"}, {"molecule": "C[C@@H]1CN([C@H](C)CO)C(=O)c2cccc(NS(=O)(=O)c3ccc(F)cc3)c2O[C@@H]1CN(C)S(=O)(=O)c1ccc(Cl)cc1", "reporter increase": "0.559%"}, {"molecule": "Cc1cccc(N=Nc2c(O)[nH]c3ccc(F)cc23)c1", "reporter increase": "72.6% (active)"}]}]}
